In the OligoGym collection:

Molecular target: TUBA8
Assay: pooled miR-30 sensor sort-seq; sequence = guide strand
Conditions: shRNA
Note: reference of the scale not given here.

Row | Sequence | sensor-assay potency score (higher = more potent)
1 | AATAGCGACATTCACATCCTTG | -0.744
2 | ATTGAGGACACAATCTGACTGA | 0.101
3 | TTGAGGACACAATCTGACTGAT | -0.409
4 | TACATGAGGTCGAACTTGTGGT | -0.814
5 | TTTCTTGCCATAATCCAGGGAG | -0.376
6 | TCGAACTTGTGGTCGAGGCGGG | -0.697
7 | TGATCTTGCTAGCTTGAGCATC | -1.14
8 | TTGATCTTGCTAGCTTGAGCAT | -0.893
9 | TTGAGGTTGGTATAGGTAGGGC | -0.964
10 | TCATCATCGTTGATCTTGCTAG | -0.473
11 | TTTCTTCTTCAAACGAATCAGT | -0.469
12 | TCGCACTTCACCATCTGGCTGT | -0.0578

Molecular target: TUBAL3
Assay: as above
Conditions: shRNA

Row | Sequence | sensor-assay potency score (higher = more potent)
13 | TTGTCCACCATGAAGGTACAGT | -0.604
14 | TTCTCTGAGGTACCAGTGCAGA | -1.43
15 | TAACTTGACATTCATTTGCACC | -1.19
